Reference: PubChem BioAssay AID743279 (National Center for Advancing Translational Sciences (NCATS), 2014)
Among all 360,000 compounds or so, about 17,000 (4.7%) were called active. Not shown: some 5% with an inconclusive outcome. This is one part of a sample in which actives are shown more often than they occur. Values without a mark were called inactive. Cut-off read from the data, not from the text of the source: active = activity change below about -50%; inconclusive = mostly about -30% to -49%; inactive = weaker than that.

test: qHTS for Inhibitors of Inflammasome Signaling: IL-1-beta AlphaLISA Primary Screen; conditions: THP-1 LPS/ATP IL-1B secretion, 16 h; at 57.5 µM, active compounds read low
In short: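 Secreted IL-1B measured by AlphaLISA bead assay after 16 h compound exposure of THP-1 cells; compounds (final up to 57.5 uM) added 1 h before LPS (250 ng/mL) and ATP (1.25 mM) stimulation; lower signal means less secretion.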
% is set by controls: 0 for no effect and ±100 for the full control effect.

Row | Compound | activity change
1 | Cc1cccc(-n2c(SCC(N)=O)nc3c(c2=O)C2(CCCCC2)Cc2ccccc2-3)c1 | -72.3% (active)
2 | Cc1ccc(S(=O)(=O)c2c[nH]c3ccc(Cl)cc3c2=O)cc1 | -2.27%
3 | COCc1ccc(C(=O)NC2CC(C)(C)Cc3c2cnn3-c2ccc(C)cc2)o1 (centres undefined) | -2.96%
4 | Cn1c(SCC(=O)c2ccccc2)ncc(C(=O)Nc2ccc(F)cc2)c1=O | -2.98%
5 | O=C(CSc1ncn[nH]1)Nc1ccnc2ccccc12 | 11%
6 | COc1ccc(C(=O)C(OP(=O)(OC)OC)c2ccccc2OC)cc1 (centres undefined) | 0%
7 | Cc1cc(C)c2nc(-c3cccnc3)cc(C(=O)Nc3ccc(S(=O)(=O)Nc4onc(C)c4C)cc3)c2c1 | 16.5%
8 | CCc1oc(-c2ccc(OC)cc2)c(C(=O)OCCCCCO)c1C(C)OCCO (centres undefined) | -1.94%
9 | Cc1ccc2nc(-c3ccco3)c(Cc3cccc(Cl)c3)n2c1 | -21.3%
10 | Cc1ccc(-c2csc(NC3OC(=O)c4ccccc43)n2)cc1 (centres undefined) | -99% (active)
11 | COc1ccc(C(=O)C(C)OC(=O)c2cccc(S(=O)(=O)Nc3c(C)n(C)n(-c4ccccc4)c3=O)c2)cc1 (centres undefined) | -73.2% (active)
12 | CCOC(=O)Nc1ccc(NC(=O)OCC)cc1 | 0.929%
13 | COCC(=O)N(C)C[C@H]1Oc2cc(Br)ccc2S(=O)(=O)N([C@H](C)CO)C[C@H]1C | 20.9%
14 | COCCNc1ncnc2c1ncn2[C@H]1CN(CCN2CCOCC2)C[C@@H](CO)O1 | 1.62%
15 | NC(=O)c1ccc(NC(=O)COC(=O)c2c3c(nc4ccccc24)/C(=C\c2ccc4c(c2)OCO4)CCC3)cc1 | -3.47%
16 | COCc1[nH]nc2c1C(C1C=CCCC1)C(C#N)=C(N)O2 (centres undefined) | -72.1% (active)
17 | CCCCn1nnnc1C1(C)CCC(=O)N1Cc1ccc(OC)c(OC)c1 (centres undefined) | 0%
18 | Cc1ccc(C(=O)N2CCCC(c3ccccc3)=N2)cc1 | -5.32%
19 | COc1ccc(OC)c(C(=O)NC2CCCc3c2cnn3-c2cc(C)cc(C)c2)c1 (centres undefined) | -20.1%
20 | CN1CCN(c2ccncc2S(=O)(=O)N2CCCC2)CC1 | 21.6%
21 | Cc1ccc(-c2nc3ccc(Cl)cn3c2Cc2ccccc2)cc1 | -3.47%
22 | COc1cccc(-c2cnc3c(NC(C)=O)cc(-c4cc(F)ccc4OC)cn23)c1 | -11.1%

Row | Compound | activity change
23 | CSc1ncnc2c1ncn2CCCNCc1ccco1 | 15.8%
24 | Nc1cc(=O)n(Cc2ccccc2)c(=O)n1Cc1ccccc1 | -0.791%
25 | COc1ccc(Nc2cc(Sc3ccc(OC)cc3)ncn2)cc1 | -73.2% (active)
26 | O=C(NCc1ccc(Cl)c(Cl)c1)c1cccnc1 | 3.6%
27 | CCOC(=O)c1oc2ccccc2c1NC(=O)c1cccs1 | -2.68%
28 | C[C@H](O)[C@@H]1C(=O)N2CCc3c([nH]c4ccccc34)[C@@H]2C[C@@H]1N(C)C(=O)Nc1ccc(F)cc1 | -16.5%
29 | CCc1nc(Nc2ccc(NC(C)=O)cc2)c2oc3ccccc3c2n1 | -1.52%
30 | Cc1nccn1-c1ccc(NC(=O)[C@H]2O[C@@H](n3cnc4c(N)ncnc43)[C@H](O)[C@@H]2O)cc1 | -25.6%
31 | CN(CC(=O)Nc1cccc(F)c1)C(=O)C1=COCCO1 | 2.81%
32 | COc1ccc(C(=O)Nc2ccc(C3(C#N)CCCC3)cc2)cc1OC | -55% (active)
33 | O=C(NCc1ccccc1)c1onc(CSc2ccncc2)c1C(=O)NCc1ccccc1 | 39.9%
34 | CC(=O)N1Cc2cc(C(=O)NCc3cccc(F)c3)nc(-c3cccc(C4=CCCC4)c3)c2[C@H]1CCO | -67.2% (active)
35 | O=C(NCCCO)c1cc2c([nH]c3ccccc32)c(-c2ccc(F)cc2)n1 | -65.7% (active)
36 | COc1ccccc1OCc1ccc(C(=O)N2CCN(C)CC2)o1 | 10.8%
37 | CCOc1ccc(C(=O)Nc2c3c(nn2-c2ccccc2)CS(=O)(=O)C3)cc1 | 12.2%
38 | CC(=O)Nc1cccc(-c2ccnc3c2CC(C)(C(=O)NCc2ccccc2)O3)c1 (centres undefined) | 92.1%
39 | NC(=O)C1(Nc2ccc(-c3ccccc3)cc2)CCCC1 | 3.69%
40 | CCOC(=O)c1sc(NC(=O)CCN2CCOCC2)c(C(=O)OCC)c1C | 0%
41 | NS(=O)(=O)c1ccc(NC(=O)/C=C/c2ccccc2Cl)cc1 | -17.1%
42 | C/C(=N\Nc1ncc(Cl)cc1Cl)c1ccc(S(=O)(=O)NCc2ccco2)cc1 | -9.03%
43 | CC(C)CC1C(=O)N(Cc2cn(CC3CCCCC3)nn2)CCS(=O)(=O)N1Cc1ccc(-c2ccc(Cl)cc2)cc1 (centres undefined) | -2.11%
44 | CCCCCOC(=O)c1ccc(N2C(=O)C3C4C=CC(C4)C3C2=O)cc1 (centres undefined) | -71.4% (active)
